Laboratory results as given in ChEMBL document CHEMBL4513154, “CO-ADD screening of Jain University (India) compounds”.
Potency and affinity values are given separately.

Assays:
Staphylococcus aureus = conditions: Concentration 32 ug.mL-1; ASSAY_TEST Inhibition of Bacterial Growth; detection method Absorption (OD600); MEDIA CAMHB; plate type 384well; NBS; CORNING #3640; time 18 hr
Escherichia coli = conditions: Concentration 32 ug.mL-1; ASSAY_TEST Inhibition of Bacterial Growth; detection method Absorption (OD600); MEDIA CAMHB; plate type 384well; NBS; CORNING #3640; time 18 hr

Compound | Inhibition (Staphylococcus aureus) [%] | Inhibition (Escherichia coli) [%]
Clc1cccc2[nH]c(-c3cscn3)nc12 | -11.71 | -6.5
N#Cc1ccccc1-c1ccc(Cn2c(-c3cscn3)nc3cc(Cl)ccc32)cc1 | -3.28 | -8.05
N=C(Nc1ccccc1)c1cscn1 | -2.93 | 3.08
Nc1nc(Nc2ccc(Cl)cc2)sc1-c1nc2ccccc2c(=O)n1-c1ccccc1 | 3.07 | -2.8
Clc1ccc2c(c1)nc(-c1cscn1)n2Cc1ccccc1 | -3.7 | -7.11
Nc1nc(Nc2ccccc2)sc1-c1nc2ccccc2c(=O)n1-c1ccc(Cl)cc1 | 3.1 | -14.74
Clc1ccc2nc(-c3cscn3)n(Cc3ccccc3)c2c1 | -8.96 | -8.13
N=C(Nc1ccccc1Cl)c1cscn1 | 4.17 | 18.4
Cn1c(-c2cscn2)nc2cc(Cl)ccc21 | -4.5 | -10.62
Cn1c(-c2cscn2)nc2c(Cl)cccc21 | -0.57 | -9.25
N#Cc1ccccc1-c1ccc(Cn2c(-c3cscn3)nc3c(Cl)cccc32)cc1 | 2.86 | 1.52
CCc1ccc(Nc2nc(N)c(-c3nc4ccccc4c(=O)n3-c3ccc(Cl)cc3)s2)cc1 | 11.42 | 0.09
N#Cc1ccccc1-c1ccc(Cn2c(-c3cscn3)nc3ccc(Cl)cc32)cc1 | -8.21 | -6.57
O=[N+]([O-])c1ccc(Cn2c(-c3cscn3)nc3ccccc32)cc1 | 0.92 | -6.04
Clc1cccc2c1nc(-c1cscn1)n2Cc1ccccc1 | -5.58 | -9.3
Fc1cc(Cn2c(-c3cscn3)nc3c(Cl)cccc32)cc(C(F)(F)F)c1 | 6.77 | 3.26
N#Cc1ccccc1-c1ccc(Cn2c(-c3cscn3)nc3ccccc32)cc1 | 0.09 | -0.92
N#Cc1ccc(Cn2c(-c3cscn3)nc3c(Cl)cccc32)cc1 | -3.58 | -8.14
Nc1nc(Nc2ccccc2)sc1-c1nc2ccccc2c(=O)n1-c1ccccc1 | 10.63 | 1.98
CC(C)c1ccc(Cn2c(-c3cscn3)nc3c(Cl)cccc32)cc1 | 1.32 | -0.45
CCc1ccc(-n2c(-c3sc(Nc4ccccc4)nc3N)nc3ccccc3c2=O)cc1 | 9.22 | -7.31
CCc1ccc(Nc2nc(N)c(-c3nc4ccccc4c(=O)n3-c3ccccc3)s2)cc1 | 14.54 | -0.69
CCc1ccc(Nc2nc(N)c(-c3nc4ccccc4c(=O)n3-c3ccc(CC)cc3)s2)cc1 | 1.66 | -1.71
